Test results from PubChem BioAssay.
For some of these results: Potency and affinity values are given separately. Activity calls are given as the source filed them. Unless noted, the rule behind the calls is not given here.

Columns and labels:
[1] = antimalarial activity against Dd2 strain (AID 2302;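 active = growth inhibition above 50% at the single 2 µM test dose, taken to imply half-maximal potency below 2 µM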;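 note: 0% = DMSO untreated growth and 100% = chloroquine plus artemisinin killed control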); conditions: P. falciparum Dd2 in RBCs, LDH growth readout, 72 h; at 2 µM; active compounds read high
[2] = HepG2 cytotoxicity, primary screen, cytotoxicity control for P. falciparum antimalarial project, cell-based, ATP luminescence (AID 2303;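 active = inhibition above 50%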;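 note: 0% = DMSO wells and 100% = digitonin-killed cells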); conditions: HepG2 viability, 24-48 h, at 10 µM, active compounds read high
[3] = target: L-lactate dehydrogenase (Plasmodium falciparum (isolate CDC / Honduras)) (UniProt Q27743); experiment: PfLDH activity inhibition – cell lysate, 3D7 strain, counter-screen for P. falciparum growth inhibition project (AID 2304);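 note: 0% = vehicle and 100% = reference inhibitor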; conditions: P. falciparum 3D7 crude extract, LDH APAD/NBT absorbance; at 2 µM; active compounds read high
[4] = inhibition of 3D7 malaria parasite growth – strain 3D7 (AID 2306);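 note: 0% = DMSO wells and 100% = chloroquine plus artemisinin control wells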; conditions: P. falciparum 3D7 erythrocytic growth, LDH absorbance, 72 h; at 2 µM; active compounds read high
[5] = target: Calcium-dependent protein kinase 1 (Plasmodium falciparum (isolate 3D7)) (UniProt P62344); experiment: PfCDPK1 kinase inhibitors, biochemical, TCAMS library (AID 1159585; cut-off not given, nearly all actives have IC50 up to about 0.98 µM;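 note: inhibitors leave more ATP so luminescence rises with inhibition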); conditions: recombinant PfCDPK1, Kinase-Glo ATP depletion luminescence
[6] = target: Plasmodium falciparum protein kinase 6 (PK6, PF3D7_1337100) (UniProt Q8IDW1); experiment: PfPK6 kinase inhibitors, biochemical, TCAMS library (AID 1159586); conditions: recombinant PfPK6, Kinase-Glo ATP depletion luminescence
[7] = target: Protein kinase 7 (PK7), Plasmodium falciparum 3D7 (PF3D7_0213400) (UniProt Q7YTF7); experiment: inhibition of Plasmodium PK7 catalytic activity – biochemical, TCAMS antimalarial set, Kinase-Glo luminescence (AID 1159587); conditions: recombinant PfPK7, Kinase-Glo ATP depletion luminescence
[8] = target: Calcium-dependent protein kinase 4 (Plasmodium falciparum (isolate 3D7)) (UniProt Q8IBS5); experiment: PfCDPK4 kinase inhibitors, biochemical, TCAMS library (AID 1159588; cut-off not given, nearly all actives have IC50 up to about 0.91 µM); conditions: recombinant PfCDPK4, Kinase-Glo ATP depletion luminescence
Sequence of Calcium-dependent protein kinase 4 (Plasmodium falciparum (isolate 3D7)) (Q8IBS5 whole entry, looked up): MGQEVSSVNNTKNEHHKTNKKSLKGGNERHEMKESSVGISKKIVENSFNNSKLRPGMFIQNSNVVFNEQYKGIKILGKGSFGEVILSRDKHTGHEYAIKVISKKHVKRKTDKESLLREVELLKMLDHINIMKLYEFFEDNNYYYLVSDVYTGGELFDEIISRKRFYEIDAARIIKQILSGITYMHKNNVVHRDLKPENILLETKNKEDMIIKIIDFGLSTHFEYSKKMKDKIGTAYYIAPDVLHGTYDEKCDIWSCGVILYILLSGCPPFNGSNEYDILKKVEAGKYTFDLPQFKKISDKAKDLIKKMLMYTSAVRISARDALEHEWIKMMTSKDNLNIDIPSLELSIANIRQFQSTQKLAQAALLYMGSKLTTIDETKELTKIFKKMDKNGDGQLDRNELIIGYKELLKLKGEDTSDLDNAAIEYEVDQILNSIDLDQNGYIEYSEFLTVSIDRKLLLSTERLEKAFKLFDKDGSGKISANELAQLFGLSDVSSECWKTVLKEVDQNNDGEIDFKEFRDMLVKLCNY

Sequence of Calcium-dependent protein kinase 1 (Plasmodium falciparum (isolate 3D7)) (P62344 whole entry, looked up): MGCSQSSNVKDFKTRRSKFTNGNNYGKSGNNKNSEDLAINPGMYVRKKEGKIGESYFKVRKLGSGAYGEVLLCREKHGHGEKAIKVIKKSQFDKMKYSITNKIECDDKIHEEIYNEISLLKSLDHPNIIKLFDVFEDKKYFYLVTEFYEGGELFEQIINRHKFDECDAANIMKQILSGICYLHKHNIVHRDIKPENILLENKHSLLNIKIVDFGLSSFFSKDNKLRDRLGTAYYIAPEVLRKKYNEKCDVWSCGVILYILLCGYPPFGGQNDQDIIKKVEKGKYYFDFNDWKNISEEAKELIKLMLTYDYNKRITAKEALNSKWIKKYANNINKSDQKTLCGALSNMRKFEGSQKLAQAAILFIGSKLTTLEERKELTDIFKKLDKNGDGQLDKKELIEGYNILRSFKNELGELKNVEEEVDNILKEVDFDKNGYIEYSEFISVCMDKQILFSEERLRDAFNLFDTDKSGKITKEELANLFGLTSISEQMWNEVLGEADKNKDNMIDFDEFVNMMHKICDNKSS
Sequence of L-lactate dehydrogenase (Plasmodium falciparum (isolate CDC / Honduras)) (Q27743 whole entry, looked up): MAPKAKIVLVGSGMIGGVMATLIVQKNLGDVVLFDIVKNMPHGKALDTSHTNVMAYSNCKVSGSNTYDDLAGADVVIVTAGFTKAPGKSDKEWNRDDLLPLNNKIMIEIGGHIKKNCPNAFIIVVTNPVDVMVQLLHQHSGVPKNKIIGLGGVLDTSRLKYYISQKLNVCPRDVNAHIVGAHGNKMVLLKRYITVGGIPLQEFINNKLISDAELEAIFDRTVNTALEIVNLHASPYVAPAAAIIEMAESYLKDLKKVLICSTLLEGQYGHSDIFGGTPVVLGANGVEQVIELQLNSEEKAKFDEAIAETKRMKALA
Sequence of Protein kinase 7 (PK7), Plasmodium falciparum 3D7 (PF3D7_0213400) (Q7YTF7 1-343): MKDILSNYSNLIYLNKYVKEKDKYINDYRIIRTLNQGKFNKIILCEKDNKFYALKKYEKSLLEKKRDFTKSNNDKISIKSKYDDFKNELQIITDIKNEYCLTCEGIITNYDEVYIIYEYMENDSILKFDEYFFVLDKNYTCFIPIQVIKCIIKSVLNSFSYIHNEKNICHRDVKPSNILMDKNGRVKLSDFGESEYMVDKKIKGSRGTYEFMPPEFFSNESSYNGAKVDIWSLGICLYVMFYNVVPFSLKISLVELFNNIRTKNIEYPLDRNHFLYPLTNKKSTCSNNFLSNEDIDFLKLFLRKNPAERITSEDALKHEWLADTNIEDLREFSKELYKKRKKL
Sequence of Plasmodium falciparum protein kinase 6 (PK6, PF3D7_1337100) (Q8IDW1 1-305): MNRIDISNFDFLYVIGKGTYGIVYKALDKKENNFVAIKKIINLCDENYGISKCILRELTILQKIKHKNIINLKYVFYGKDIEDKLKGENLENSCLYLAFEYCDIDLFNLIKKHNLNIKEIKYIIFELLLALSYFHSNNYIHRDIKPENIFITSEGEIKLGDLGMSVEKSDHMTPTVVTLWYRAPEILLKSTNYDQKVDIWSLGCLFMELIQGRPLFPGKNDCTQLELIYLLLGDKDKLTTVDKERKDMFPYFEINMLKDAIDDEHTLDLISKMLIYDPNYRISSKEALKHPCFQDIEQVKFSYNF

COc1c(C2CCN(CCCCNC(=O)c3cccc(-c4ccc(C(F)(F)F)cc4)c3)CC2)ccc2c1CCCC2
inactive: growth inhibition [1] 45% | inhibition [3] -4% | outcome [5] | outcome [6] | outcome [7] | outcome [8]
active: inhibition [2] 50% | growth inhibition [4] 92%

COc1ccc(O)c(C(=O)c2cc(C#N)c(=O)n(-c3ccc(Oc4ccccc4)cc3)c2)c1
inactive: growth inhibition [1] 20% | inhibition [2] 22% | inhibition [3] 5% | outcome [5] | outcome [6] | outcome [7] | outcome [8]
active: growth inhibition [4] 97%

NC(N)=NN=CC(=O)Nc1ccc(C(F)(F)F)cc1
inactive: growth inhibition [1] 9% | inhibition [2] 5% | inhibition [3] 1% | outcome [5] | outcome [6] | outcome [7] | outcome [8]
active: growth inhibition [4] 100%

COc1cc(N)c(Cl)cc1C(=O)NCC1CCN(c2nc(C)cc(C)n2)CC1
active: growth inhibition [1] 95% | growth inhibition [4] 96%
inactive: inhibition [2] -6% | inhibition [3] 4% | outcome [5] | outcome [6] | outcome [7] | outcome [8]

c1cc(CNCC2CCCO2)cc(-c2cccc(-c3nc4ccccc4[nH]3)c2)c1 (centres undefined)
active: growth inhibition [4] 100%
inactive: growth inhibition [1] 7% | inhibition [2] 15% | inhibition [3] 3% | outcome [5] | outcome [6] | outcome [7] | outcome [8]

Cc1ccc2nc(-c3ccccc3)cc(NN=Cc3cccnc3)c2c1
active: growth inhibition [4] 99%
inactive: growth inhibition [1] 39% | inhibition [2] 12% | inhibition [3] 1% | outcome [5] | outcome [6] | outcome [7] | outcome [8]

CCc1ccc(NC(=O)c2cccc(CN3CCCN(Cc4cccc(O)c4)CC3)c2)cc1
active: growth inhibition [1] 50% | inhibition [2] 53% | growth inhibition [4] 99%
inactive: inhibition [3] 3% | outcome [5] | outcome [6] | outcome [7] | outcome [8]

COc1ccc2nccc([C@@H](O)CN3CCC(NC(=O)C(c4ccsc4)N4CCN(c5ccccc5)CC4)CC3)c2c1 (some centres undefined)
inactive: growth inhibition [1] 17% | inhibition [2] 24% | inhibition [3] -8% | outcome [5] | outcome [6] | outcome [7] | outcome [8]
active: growth inhibition [4] 95%

Cc1ccc2nc(-c3ccccc3Nc3ccnc4cc(-c5nccs5)ccc34)[nH]c2c1
active: growth inhibition [1] 100% | growth inhibition [4] 101%
inactive: inhibition [2] 40% | inhibition [3] -5% | outcome [5] | outcome [6] | outcome [7] | outcome [8]

Cc1cc(C)c2[nH]cc(C(=O)O)c(=O)c2c1
inactive: inhibition [2] -1% | inhibition [3] -6% | outcome [5] | outcome [6] | outcome [7] | outcome [8]
active: growth inhibition [1] 60% | growth inhibition [4] 93%

COc1cc(CCCOc2c(N)nc(N)nc2N)cc(OC)c1OC
inactive: growth inhibition [1] 0% | inhibition [2] 8% | inhibition [3] 2% | outcome [5] | outcome [6] | outcome [7] | outcome [8]
active: growth inhibition [4] 88%

Cn1c(NC(=O)C2CCC(CNC(=O)c3ccc(O)c(-c4ccc(Cl)c(Cl)c4)c3)CC2)nc2ccccc21 (centres undefined)
active: growth inhibition [1] 100% | growth inhibition [4] 99%
inactive: inhibition [2] 40% | inhibition [3] 1% | outcome [5] | outcome [6] | outcome [7] | outcome [8]

CCC(=O)N(c1ccccc1)C1CCN(CCCC(NC(=O)Nc2cc(C(F)(F)F)cc(C(F)(F)F)c2)c2ccc(Cl)c(Cl)c2)CC1 (centres undefined)
active: growth inhibition [4] 99%
inactive: growth inhibition [1] 18% | inhibition [2] 29% | inhibition [3] -5% | outcome [5] | outcome [6] | outcome [7] | outcome [8]

CC1(C)N=C(N)N=C(N)N1OCCOc1ccc2ccccc2c1
inactive: inhibition [3] 5% | outcome [5] | outcome [6] | outcome [7] | outcome [8]
active: growth inhibition [1] 96% | inhibition [2] 70% | growth inhibition [4] 93%

CN1CCC(N2CCN(Cc3cccc(-c4ccc(-c5nc6ccc(C(F)(F)F)cc6[nH]5)cc4)c3)CC2)CC1
active: growth inhibition [1] 91% | inhibition [2] 100% | growth inhibition [4] 101%
inactive: inhibition [3] 4% | outcome [5] | outcome [6] | outcome [7] | outcome [8]

O=C(Nc1ccc(CC(=O)N2CCc3cc(Cl)c(N4CCN(C/C=C/c5ccccc5)CC4)cc32)cc1)Nc1cccc([N+](=O)[O-])c1
active: growth inhibition [4] 95%
inactive: growth inhibition [1] 27% | inhibition [2] -8% | inhibition [3] -5% | outcome [5] | outcome [6] | outcome [7] | outcome [8]

O=c1[nH]c2c(c(O)c1[N+](=O)[O-])CCC2
active: growth inhibition [4] 97%
inactive: growth inhibition [1] 1% | inhibition [2] 9% | inhibition [3] -5% | outcome [5] | outcome [6] | outcome [7] | outcome [8]

COc1ccc(NC(=O)c2ccc(-c3nc(-c4ccccc4)cs3)cc2)cc1N1CCN(C)CC1
active: growth inhibition [4] 93%
inactive: growth inhibition [1] 13% | inhibition [2] 17% | inhibition [3] -3% | outcome [5] | outcome [6] | outcome [7] | outcome [8]

O=C(N[C@@H](CC1CCCCC1)C(=O)NC1CCCCC1)c1ccc(O)c(-c2cccc(C(F)(F)F)c2)c1
active: growth inhibition [1] 95% | growth inhibition [4] 100%
inactive: inhibition [2] -7% | inhibition [3] -1% | outcome [5] | outcome [6] | outcome [7] | outcome [8]

Oc1ccc2c(c1NCC1CCCCC1)CCCC2
active: growth inhibition [1] 99% | growth inhibition [4] 99%
inactive: inhibition [2] 11% | inhibition [3] 0% | outcome [5] | outcome [6] | outcome [7] | outcome [8]

Cc1cccc(C(=O)Nc2ccnc(N3CCCN(Cc4cccc(O)c4)CC3)c2)c1
inactive: growth inhibition [1] 13% | inhibition [2] -21% | inhibition [3] 3% | outcome [5] | outcome [6] | outcome [7] | outcome [8]
active: growth inhibition [4] 84%

CC(C)NCc1cccc(-c2cccc(NC(=O)c3ccc(C#N)cc3)c2)c1
inactive: growth inhibition [1] 20% | inhibition [2] 18% | inhibition [3] 0% | outcome [5] | outcome [6] | outcome [7] | outcome [8]
active: growth inhibition [4] 97%

CS(=O)(=O)c1ccc(CCNCc2ccc(-c3ccc(CN(C(=O)c4ccco4)C4CCN(Cc5ccccc5)CC4)cc3)nc2)cc1
active: growth inhibition [4] 85%
inactive: growth inhibition [1] 38% | inhibition [2] 13% | inhibition [3] -1% | outcome [5] | outcome [6] | outcome [7] | outcome [8]

Cc1cc(NN=CC=Cc2ccccc2)c2ccc(F)cc2n1
inactive: growth inhibition [1] 30% | inhibition [2] 14% | inhibition [3] -3% | outcome [5] | outcome [6] | outcome [7] | outcome [8]
active: growth inhibition [4] 100%

Cc1cc(N[C@@H](C)C(=O)Nc2ccccc2)nc(NCCc2ccc(F)cc2)n1
active: growth inhibition [4] 100%
inactive: growth inhibition [1] 43% | inhibition [2] 33% | inhibition [3] -2% | outcome [5] | outcome [6] | outcome [7] | outcome [8]

CN1CCCc2cc(NC(=O)c3cc(-c4ccc(Cl)cc4)cs3)ccc2C1
inactive: growth inhibition [1] 34% | inhibition [2] 15% | inhibition [3] 4% | outcome [5] | outcome [6] | outcome [7] | outcome [8]
active: growth inhibition [4] 100%

COc1ccccc1CN1CCC(NC(=O)c2ccc(-c3ccc(N(C)C)cc3)s2)CC1
inactive: growth inhibition [1] 38% | inhibition [2] 29% | inhibition [3] -2% | outcome [5] | outcome [6] | outcome [7] | outcome [8]
active: growth inhibition [4] 90%

COCCOc1ccc(C(F)(F)F)cc1NC(=O)Cc1c(F)cccc1Cl
active: growth inhibition [1] 74% | growth inhibition [4] 88%
inactive: inhibition [2] 18% | inhibition [3] 2% | outcome [5] | outcome [6] | outcome [7] | outcome [8]

CC1(C)N=C(N)N=C(N)N1OCc1cccs1
active: inhibition [2] 60% | growth inhibition [4] 93%
inactive: growth inhibition [1] -1% | inhibition [3] -4% | outcome [5] | outcome [6] | outcome [7] | outcome [8]

CCC(O)(C#Cc1c(C)nc(N)nc1N)CC
inactive: growth inhibition [1] -5% | inhibition [3] 2% | outcome [5] | outcome [6] | outcome [7] | outcome [8]
active: inhibition [2] 63% | growth inhibition [4] 97%

COCCNCc1ccc(-c2cccc(CNC3CCN(Cc4ccccc4)CC3)c2)cc1
active: growth inhibition [1] 101% | growth inhibition [4] 100%
inactive: inhibition [2] 30% | inhibition [3] 0% | outcome [5] | outcome [6] | outcome [7] | outcome [8]

CCCCN(CCCC)CCCN(CCCN(CCCC)CCCC)c1cc(C)nc(Nc2ccc3cc(Br)ccc3c2)n1
inactive: inhibition [3] 5% | outcome [5] | outcome [6] | outcome [7] | outcome [8]
active: growth inhibition [1] 99% | inhibition [2] 52% | growth inhibition [4] 101%

COc1ccc(Nc2nccc(-c3ccc4ccnc(NCCCCN)c4c3)n2)cc1
active: growth inhibition [4] 95%
inactive: growth inhibition [1] 47% | inhibition [2] 15% | inhibition [3] 6% | outcome [5] | outcome [6] | outcome [7] | outcome [8]

COc1cccc(CNc2noc(-c3c(-c4ccccc4)noc3C)n2)c1OC
inactive: inhibition [2] -3% | inhibition [3] -2% | outcome [5] | outcome [6] | outcome [7] | outcome [8]
active: growth inhibition [1] 86% | growth inhibition [4] 97%

Oc1ccc2[nH]c(-c3cccc(F)c3)nc2c1CN1CCC(O)(c2ccccc2)CC1
active: growth inhibition [1] 72% | growth inhibition [4] 97%
inactive: inhibition [2] 21% | inhibition [3] -1% | outcome [5] | outcome [6] | outcome [7] | outcome [8]

COc1ccc2nccc([C@@H](O)CN3CCC(NC(=O)c4cc5cccnc5[nH]4)CC3)c2c1
inactive: growth inhibition [1] 6% | inhibition [2] -8% | inhibition [3] 2% | outcome [5] | outcome [6] | outcome [7] | outcome [8]
active: growth inhibition [4] 94%

C=CCn1c(SCC(=O)Nc2cc(Cl)ccc2Cl)nc2sc(C)cc2c1=O
active: growth inhibition [1] 96% | growth inhibition [4] 97%
inactive: inhibition [2] 8% | inhibition [3] 0% | outcome [5] | outcome [6] | outcome [7] | outcome [8]

c1ccc(CCNCc2cccc(-c3ccccc3CNCc3ccc4c(c3)OCO4)c2)nc1
active: growth inhibition [1] 80% | growth inhibition [4] 90%
inactive: inhibition [2] 41% | inhibition [3] -2% | outcome [5] | outcome [6] | outcome [7] | outcome [8]
